Measurements reported in PubChem BioAssay (NCATS).
Activity calls are given as the source filed them. Entries that show only a call come without a potency. The call rests on the fitted dose curve; in most records, active means well fitted activation curve with a large enough effect; inconclusive means small, poorly fitted or top-dose-only effect; inactive means flat fitted curve, though single readings scatter.

Assay: Confirmation and Secondary Assay for Modulators of Hemoglobin Beta Chain Splicing at IVS2 705 locus (AID 930);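 on activation: HeLa cells stably expressing the EGFP-705 splicing reporter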
Settings: HeLa EGFP-705 splicing reporter, GFP fluorescence, 48 h; series mostly up to 46.1 µM
How it was run: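 Stable HeLa line with EGFP disrupted by mutant beta-globin intron 2 (705). Overnight attachment, then 2 days of compound at 37C, 5% CO2. Signal: peak GFP intensity summed over objects 5-250 µm.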
Potency means the concentration at half of the fitted maximal effect.

SMILES	Potency
CC(=O)CC(c1ccccc1)c1c(O)c2ccccc2oc1=O (stereo not given)	inactive
COC(=O)Nc1nc2ccc(C(=O)c3ccccc3)cc2[nH]1	inactive
COc1ccc2c(c1)c(CC(=O)OCC(=O)O)c(C)n2C(=O)c1ccc(Cl)cc1	inactive
CNS(=O)(=O)Cc1ccc2[nH]cc(CCN(C)C)c2c1	inactive
CCn1cc(C(=O)O)c(=O)c2cc(F)c(N3CCNCC3)nc21	inactive
O=c1oc2c(O)c(O)cc3c(=O)oc4c(O)c(O)cc1c4c23	10 µM (active)
Cc1cccc(Nc2ccncc2S(=O)(=O)NC(=O)NC(C)C)c1	inactive
COc1ccc(C(=O)CC(=O)c2ccc(C(C)(C)C)cc2)cc1	inactive
CN(Cc1cc(Br)cc(Br)c1N)C1CCCCC1	inactive
O=S(=O)(O)CCS	inactive
CCCCS(=N)(=O)CCC(N)C(=O)O (stereo not given)	inactive
OC(Cn1cncn1)(Cn1cncn1)c1ccc(F)cc1F	inactive
COc1cc(NS(=O)(=O)c2ccc(N)cc2)nc(OC)n1	inactive
Nc1nc(N)c2nc(CNc3ccc(C(=O)NC(CCC(=O)O)C(=O)O)cc3)cnc2n1 (stereo not given)	inactive
CCCCCCNC(=O)n1cc(F)c(=O)[nH]c1=O	inactive
S=P(N1CC1)(N1CC1)N1CC1	inactive
Oc1c(Cl)cc(Cl)c2cccnc12	inactive
COc1ccccc1OCC(O)COC(N)=O (stereo not given)	inactive
O=C(O)c1cccnc1	inactive
CCCCOc1ccc(CC(=O)NO)cc1	inactive
COc1c(N2CCNC(C)C2)c(F)cc2c(=O)c(C(=O)O)cn(C3CC3)c12 (stereo not given)	inactive
CN(CCOc1ccc(CC2SC(=O)NC2=O)cc1)c1ccccn1 (stereo not given)	inactive
NS(=O)(=O)c1cc2c(cc1Cl)NC(C(Cl)Cl)NS2(=O)=O (stereo not given)	inactive
CN(C)CCc1c[nH]c2ccc(CS(=O)(=O)N3CCCC3)cc12	inactive
COC(=O)Nc1nc2ccc(Sc3ccccc3)cc2[nH]1	inactive
Nc1nc(=S)c2[nH]cnc2[nH]1	5.01 µM (active)
CN1CCCC(n2nc(Cc3ccc(Cl)cc3)c3ccccc3c2=O)CC1 (stereo not given)	inactive
CCCc1cc(C(N)=S)ccn1	inactive
C1CCC(C(CC2CCCCN2)C2CCCCC2)CC1 (stereo not given)	inactive
Cc1cccc(N(C)C(=S)Oc2ccc3ccccc3c2)c1	inactive
